Assay results reported in PubChem BioAssay.
Calls of active or inactive are those of the source.

Assays:
[1] = A549 cell viability effects, profiling panel, calcein-AM fluorescence, 48 h, basal (AID 1162); details: higher = more signal
[2] = adipocyte viability effects, profiling panel, cell-based, 3T3-L1 adipocytes, calcein-AM fluorescence, 48 h, basal (AID 1163); details: 3T3-L1 adipocytes viability, higher = more signal
[3] = HepG2 cell viability effects, profiling panel, calcein-AM fluorescence, 48 h, basal (AID 1164); details: higher = more signal
[4] = MM1S cell viability effects, profiling panel, calcein-AM fluorescence, 48 h, basal (AID 1165); details: higher = more signal;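 also: viability of MM1S multiple myeloma cells under basal unstimulated conditions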
[5] = basal RPMI8226 viability, no added stimulus, profiling panel, cell-based, calcein-AM fluorescence, 48 h, PK04 Diversity Set (AID 1166); details: RPMI8226 myeloma viability, higher = more signal;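 also: cells grown under basal conditions without added stimulus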
[6] = basal HepG2 mitochondrial membrane potential changes, profiling panel, cell-based, JC-1 fluorescence, 24 h, 100 nL compound (AID 1167); details: higher = more signal
[7] = basal 3T3-L1 adipocyte mitochondrial potential changes, profiling panel, cell-based, JC-1 fluorescence, 3T3-L1 adipocytes, 24 h, 100 nL compound (AID 1168); details: JC-1 mitochondrial fluorescence, higher = more signal, called active from +8 up or from −8 down
[8] = basal RPMI8226 mitochondrial membrane potential changes, profiling panel, cell-based, JC-1 fluorescence, 24 h, 100 nL compound (AID 1169); details: RPMI8226 myeloma, JC-1 mitochondrial potential fluorescence, higher = more signal
[9] = basal MM1S mitochondrial membrane potential changes, profiling panel, cell-based, JC-1 fluorescence, 24 h, 100 nL compound (AID 1170); details: higher = more signal
[10] = A549 lung cancer cell viability effects, profiling panel, resazurin fluorescence, 24 h, PK04 Diversity Set (AID 1171); details: higher = more signal, called active from +8 up or from −8 down
Also: test concentration not given here.

Row | SMILES | z-score [1] | z-score [2] | z-score [3] | z-score [4] | z-score [5] | z-score [6] | z-score [7] | z-score [8] | z-score [9] | z-score [10]
1 | C=CCC(OC(C)=O)[C@@H]1[C@@H](N(Cc2cccc3ccccc23)C(=O)Cc2ccc(OC)cc2)c2cc(OCCCO)ccc2N1C(=O)c1ccc2ccccc2n1 (stereo not given in full) | -0.639 | 1.69 | 0.493 | -1.27 | -0.192 | 1.64 | -0.0994 (inactive) | 0.106 | 0.306 | 0.679 (inactive)
2 | C=CCC(OC(C)=O)[C@@H]1[C@@H](N(Cc2cc3ccccc3o2)C(=O)c2ccc(C)cc2)c2cc(OCCCO)ccc2N1C(=O)Cc1ccc(OC)cc1 (stereo not given in full) | 1.09 | 0.426 | 0.979 | -0.143 | 0.166 | 2.52 | 0.235 (inactive) | 0.83 | 0.449 | 0.951 (inactive)
3 | O=C(NCC(F)(F)F)[C@@H]1c2ccccc2C(=O)N(Cc2cc(F)cc(C(F)(F)F)c2)[C@H]1c1ccc(CO)cc1 | 0.792 | 0.929 | -0.158 | 0.227 | -0.202 | 1.23 | 0.00233 (inactive) | -0.656 | -0.389 | 0.44 (inactive)
4 | O=C1OCCC=C[C@H]2OC34C=CCN(Cn5nnc6ccccc65)C(=O)[C@H]3N(CCCCCCO)C(=O)[C@@H]4C12 (stereo not given in full) | 0.16 | -0.808 | -0.381 | 1.78 | -0.264 | 0.515 | 0.256 (inactive) | -0.137 | -0.5 | -0.356 (inactive)
5 | COC(=O)C(CC#Cc1ccc2c(c1)[C@]1(C(=O)N2)[C@H](c2ccccc2OCCO)N2[C@H](c3ccccc3)[C@H](c3ccccc3)OC(=O)[C@H]2[C@@H]1C(=O)NC[C@H](O)c1ccccc1)C(=O)OC | 1.24 | -0.625 | 0.876 | -3.38 | -4.55 | -1.12 | 1.01 (inactive) | -1.11 | -2.27 | 0.107 (inactive)
6 | CC(C)[Si](C#CCCCC#N)(O[C@H](c1ccccc1)c1cn([C@H](CO)Cc2ccccc2)nn1)C(C)C | 0.773 | -0.0379 | -0.0933 | 0.172 | 0.231 | 0.0258 | -0.393 (inactive) | 0.266 | -1.47 | 0.723 (inactive)
7 | CCCCCCc1nc(C2CC2)cc2c1[Si](C(C)C)(C(C)C)O[C@H]2c1ccccc1 | -0.036 | -0.177 | -0.106 | -0.892 | -0.517 | -1.09 | -0.731 (inactive) | 0.573 | 0.0835 | 0.254 (inactive)
8 | COc1ccc(NC(=O)O[C@H]2[C@H](OC(=O)Nc3ccccc3)[C@H](OC(=O)Nc3ccccc3)[C@@H](OC)O[C@@H]2CO)cc1 | -0.985 | 0.998 | -1.29 | -2.7 | -2.72 | -0.186 | -0.0233 (inactive) | -0.339 | -0.261 | -1.44 (inactive)
9 | CN1C(=O)C2C=CC(C(O)C#Cc3ccccc3)N(Nc3ccccc3)C2C1=O (stereo not given) | -1.12 | -0.341 | -0.255 | -1.05 | -0.398 | -1.36 | 0.39 (inactive) | -1 | -1 | 0.699 (inactive)
10 | C=CCOC(=O)[C@H]1[C@@H]2C(=O)O[C@@H](c3ccccc3)[C@@H](c3ccccc3)N2[C@@H](c2ccc(OCCOC(=O)[C@@H]3C[C@@H]4C(=O)N5CCC[C@H]5C(=O)N4[C@@H]3c3ccc(O)cc3)cc2)[C@]12C(=O)Nc1ccc(I)cc12 | -0.455 | 0.276 | 0.018 | 0.0967 | -0.0749 | -1.24 | 0.88 (inactive) | -0.655 | -1.37 | -0.273 (inactive)
11 | COCCCNC(=O)[C@]1(CCS(=O)(=O)c2ccccc2)N=C(c2ccc(OCCCO)cc2)O[C@@H]1c1ccccc1CN=[N+]=[N-] | 1.61 | 0.652 | 1.15 | 0.114 | 0.0901 | 0.542 | 0.482 (inactive) | -0.393 | -1.34 | -0.97 (inactive)
12 | COCCCNC(=O)[C@@]1(Sc2ccc(C)cc2)CC(=O)N(C2CCCCC2)[C@@H]1c1ccc(CO)cc1 | -0.162 | 0.152 | -0.574 | -1.59 | -1.45 | -0.155 | 1.07 (inactive) | 0.855 | 0.2 | 0.377 (inactive)
13 | CC(C)OC(=O)C=C1C[C@@H](c2ccc(C(F)(F)F)cc2)O[C@@H](c2ccc(C(F)(F)F)cc2)O1 | 0.944 | -0.168 | 0.114 | -2.49 | -1.51 | -0.393 | 0.958 (inactive) | -0.478 | -1.02 | 0.452 (inactive)
14 | COC(=O)[C@H](Cc1ccccc1)N1CC(/C=C/C2CC2)=C[C@H]1[C@H](O)Cc1ccccc1 | 0.13 | -0.0604 | -0.551 | -3.38 | -3.98 | -2.09 | 0.128 (inactive) | -1.19 | -3.06 | -0.395 (inactive)
15 | [N-]=[N+]=NCc1ccccc1C[C@]1(C(N)=O)N=C(c2ccc(OCCCO)cc2)O[C@H]1c1ccccc1 | -0.277 | -0.0112 | -0.284 | -2.25 | -1.04 | -0.417 | 0.587 (inactive) | -0.715 | -0.464 | 0.004 (inactive)
16 | [N-]=[N+]=NCc1ccccc1[C@@H]1OC(c2ccc(OCCCO)cc2)=N[C@]1(CCS(=O)(=O)c1ccccc1)C(=O)NCC(O)CO (stereo not given in full) | 1.3 | 0.273 | 1.4 | 0.481 | 1.67 | -0.142 | 0.0693 (inactive) | -0.0493 | -0.198 | -0.911 (inactive)
17 | COC(=O)[C@@]1(Cc2ccc(F)cc2)[C@H]2c3cc(C(=O)N4CCCC4)n(CCc4ccc(O)c(O)c4)c3C[C@H]2CN1C(=O)c1ccccc1 | 0.863 | -0.0428 | 0.609 | -3.48 | -4.2 | 0.54 | -0.461 (inactive) | -0.788 | -1.59 | 0.0195 (inactive)
18 | COCCCNC(=O)[C@@]1(Cc2ccccc2N=[N+]=[N-])N=C(c2ccc(OCCCO)cc2)O[C@H]1c1ccccc1 | -1.07 | 0.538 | -0.412 | -1.41 | -2.78 | 1.02 | 1.27 (inactive) | -1.03 | -0.34 | 0.308 (inactive)
19 | COCCOC(=O)N1C(=O)[C@@]2(c3cc(C#CC4=CCCCC4)ccc31)[C@H](c1ccc(O)cc1)N1[C@H](c3ccccc3)[C@H](c3ccccc3)OC(=O)[C@H]1[C@@H]2C(=O)N1CCN(c2ncccn2)CC1 | -0.462 | -0.89 | 0.19 | 0.444 | 0.771 | 0.642 | 1.87 (inactive) | 0.736 | -0.587 | 0.0994 (inactive)
20 | CCOC(=O)[C@H]1[C@@H]2C(=O)N3CCC[C@H]3[C@H](O[Si](C(C)C)(C(C)C)C(C)C)[C@H]2C=C2CCN(S(=O)(=O)c3ccc(C)cc3)C[C@H]21 | 0.487 | 0.302 | -1.18 | -2.91 | -4.09 | 1.51 | -0.603 (inactive) | -1.06 | -0.814 | -0.742 (inactive)
21 | C=CCOC(=O)[C@H]1[C@@H]2C(=O)O[C@@H](c3ccccc3)[C@@H](c3ccccc3)N2[C@@H](c2ccc(OCCOC(=O)[C@@H]3C[C@@H]4C(=O)N[C@@H](CCCCNC(C)=O)C(=O)N4[C@@H]3c3ccc(O)cc3)cc2)[C@]12C(=O)Nc1ccc(I)cc12 | -0.34 | 0.522 | -0.786 | -1.6 | -0.957 | -1.03 | 2.24 (inactive) | -0.744 | -0.888 | -0.389 (inactive)
22 | C=CCNC(=O)[C@H]1[C@@H]2C(=O)O[C@@H](c3ccccc3)[C@@H](c3ccccc3)N2[C@@H](c2ccc(O)cc2)[C@]12C(=O)Nc1ccc(C#CC3(O)CCCCCC3)cc12 | -0.0001 | 0.0111 | -1.37 | -1.65 | -4.08 | -2.86 | -1.62 (inactive) | -1.25 | -0.291 | 0.421 (inactive)
23 | C=CC1c2cc(O)c(OC)cc2CCN1Cc1cc2c(cc1Br)OCO2 (stereo not given) | -3.63 | 1.28 | -4.07 | -3.17 | -4.57 | -2.98 | -0.196 (inactive) | -0.743 | -0.348 | -1.67 (inactive)
24 | COC(=O)c1ccc([C@H](NC(=O)c2ccco2)[C@]2(C)C[C@H]2C2CCCCC2)cc1 | -1.13 | -1.2 | -2.43 | -2.65 | -3.28 | -2.5 | -1.02 (inactive) | -0.89 | -1.12 | -2.55 (inactive)
25 | CCOC(=O)c1ccc(NC(=O)O[C@H]2[C@H](OC(=O)Nc3ccc4c(c3)OCO4)[C@@H](OC(=O)Nc3ccc4c(c3)OCO4)[C@@H](OC)O[C@@H]2CO)cc1 | -0.742 | 0.558 | -1.09 | -1.05 | -0.141 | 0.305 | 0.463 (inactive) | -0.66 | -0.979 | -0.214 (inactive)
26 | CCCCCCCCCCC(O)C1C=CC2C(=O)N(C)C(=O)C2N1Nc1ccc([N+](=O)[O-])cc1[N+](=O)[O-] (stereo not given) | -0.783 | -0.801 | -1.2 | -3.69 | -4.05 | 0.693 | -1.21 (inactive) | -0.935 | -1.8 | -0.283 (inactive)
27 | CC(CO)N1C(=O)[C@@H]2[C@H]3C(=O)OCC=C[C@H]3OC23C=CCN(C(C)(C)C)C(=O)[C@@H]13 (stereo not given in full) | -0.0702 | -0.643 | -0.711 | 1.08 | 0.0608 | -0.936 | -0.172 (inactive) | 0.127 | 0.0965 | -0.289 (inactive)
28 | COCCOC(=O)N1C(=O)[C@@]2(c3cc(C#CC4=CCCCC4)ccc31)[C@H](c1ccccc1OCCO)N1[C@H](c3ccccc3)[C@H](c3ccccc3)OC(=O)[C@H]1[C@@H]2C(=O)N1CCCCCCC1 | -2.1 | 0.443 | -0.599 | -2.38 | -2.38 | 0.737 | 0.262 (inactive) | -0.934 | -1.31 | 0.0309 (inactive)
29 | COc1ccc([Si](C)(C)[C@@H]2[C@@H](CCn3cc([C@H](O)c4ccccc4)nn3)O[C@]3(C(=O)N(Cc4ccc(N5CCC5=O)cc4)c4ccccc43)[C@H]2C)cc1 | 0.388 | 1.05 | 0.944 | 0.738 | -0.23 | 1.63 | 1.9 (inactive) | -0.0445 | -0.855 | 0.668 (inactive)
